PubChem BioAssay AID1347423 (Functional Genomics Laboratory (NCATS/FGL), 2020)
About 210 (0.4%) of roughly 52,000 sequences were called active. The full list was thinned out, with actives kept by preference. Values without a mark were called inactive.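 Rule for the calls: active = gene whose silencing raises cell survival under the drug, median off-target-corrected z-score across its silencing RNAs 2 or more; inactive = the rest.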

Assay: Resistance to Poly (ADP-Ribose) Polymerase inhibitor: Gene Identification via Genome-wide siRNA Screen
Conditions: mouse BRCA2 R2336H ES cells, olaparib, CellTiter-Glo viability; hits give high values
In short: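 Mouse BRCA2 R2336H ES cells were reverse-transfected with siRNA (20 nM final), treated at 48 h with 500 nM olaparib, and read by CellTiter-Glo after 72 h. Scores: MAD-based z per siRNA, median per gene, seed off-target correction.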
In the case of GGUUAAUGGGAAACUCUGCTT against Pias3, the z-score is reported as 2.89 (active).
For GGAAGUUCAACACCUCCAGTT against BC023296, the z-score was -0.673.
Work on “GGGCAUCAGCAUUUGGUCATT against Pparbp” yielded a z-score of 1.17.
Sequence “GAGAAUCCAGAACUCCAAUTT against Olfr952” has a z-score of -0.963.
With GCUGUCCACUGCUUAAAUCTT against Isyna1 the z-score was 0.392.
“GGAUAGUAACGGAAACUUGTT against Usp25” gave a z-score of 2.49.
Sequence GGUUUUUUACACAACAUGCTT against 1110067D22Rik has a z-score of 0.0564.
Work on CGAAGCUGCAAAGGAGAAGTT against Igf1 yielded a z-score of -0.732.
“GGAAAGUGUGUUCAUUAGUTT against Pla2g2d” showed a z-score of -0.775.
In the case of GGAGACAGUAAUAGCUCAUTT against Trp53bp1, the z-score is reported as 2.14 (active).
Work on “GGUCAAUUCCCAUACCCUGTT against Trfr2” yielded a z-score of 0.815.
“GGAGAGAACUGGAAGAGAGTT against 0610040D20Rik” gave a z-score of -2.18.
In the case of GGGCUAAAGUAUAUCCAUUTT against Mapk1, the z-score is reported as 1.14 (active).
In the case of GGCUCUCUUAGUUGUAUCATT against Mrpl35, the z-score is reported as -1.03.
For GGUGAAAUAGCUAAAUCAUTT against Usp15, the z-score was -0.572 (active).
“GGAAGAAGAGCUCUUUAAATT against Acate2” gave a z-score of 0.108.
With “GGAAAAUUGAGAUUUCUGCTT against 1110003E01Rik” the z-score was 1.52.
With GGGCUAUAACCCUGAAGAUTT against Rarg the z-score was 1.67 (active).
Sequence “CCAUCAAGAGGUAUAAUCUTT against A930017E24Rik” has a z-score of -2.24.
For “GGAUCGCUCAUGGAUAUUUTT against Fus”, the z-score was -0.22 (active).
In the case of GGUUAUUAAGAGCACUUUCTT against Catsper3, the z-score is reported as -0.553.
Sequence “CCCUGACGAAGCCAUACAUTT against Bcor” has a z-score of -1.33.
In the case of “GGCCUCCCUACUUGAAGACTT against Crip3”, the z-score is reported as 1.71 (active).
With “GCAGGUGCCAACAUUAUUGTT against 0610039C21Rik” the z-score was 1.5.
Work on GGUGAUCUUCAAAUUGGAGTT against Zfp90 yielded a z-score of -0.401.
In the case of GGCUAGAGAAAUAGUGUUGTT against D6Ertd253e, the z-score is reported as -0.28.
With GGAGAUGCUGGACUGCUUUTT against Htr1b the z-score was -0.751 (active).
CCAACUCUGUUACAUUAUGTT against Fshprh1 showed a z-score of 0.377.
In the case of GGGCUAUUAAAUGAUUUCATT against Pax1, the z-score is reported as -0.101.
With GGUCCUUCCUCAGAUCCCUTT against 5730457F11Rik the z-score was 1.66 (active).
Work on GGUUCACCUGUCAAGUGGATT against Hfe yielded a z-score of 0.781.
For GGAAGAGAAAGACCUGAGATT against Glra1, the z-score was -0.8.
With GUGAUGACUGAGCUUCUAATT against Olfr1446 the z-score was -1.51.
In the case of “GGAGUUUGAGACACUCUGCTT against Apg4d”, the z-score is reported as 0.266.
“GGGACACACGGUAUACAUCTT against Pfkl” showed a z-score of 0.358.
With “CCAACUUCAAAACUAUCGUTT against Trp53bp1” the z-score was 1.96 (active).
Sequence CCUUAGUUAGAAAUGUUGATT against Xkh has a z-score of 0.357.
“GGAAAGUGUCACCAAGUUCTT against B230359F08Rik” gave a z-score of -0.0496.
“GCUACAAAGCGAUGUUUCATT against Pola2” showed a z-score of -1.88.
For GCCUCUGAGUUGCAUGAGUTT against Ppp2r5b, the z-score was 2.37 (active).
Work on GGGCACCUAUUCAGAUACCTT against Mtap2 yielded a z-score of 0.64.
“GCCUUAAGUGGAUUUAGGATT against Hist1h2ae” gave a z-score of 1.22.
Work on GGACUUUUGGAUAACUUAGTT against 1200008A14Rik yielded a z-score of -0.788.
In the case of GCAUACAUAGCACUACAUATT against Olfr536, the z-score is reported as -0.0396.
Work on GCGGAUUUAGUGGCUGGCUTT against Opn5 yielded a z-score of -2.04.
Sequence UGAAGUCUAAUCAGAGCACTT against Olfr50 has a z-score of -2.01.
GGAAGACCGUACUAUGUUUTT against Gtl2 showed a z-score of -2.38.
GGGUGUACAUUGAAAUUAATT against Epha4 gave a z-score of 1.05.
In the case of “CCGGUUGCUAGGCUAAACATT against Wdr68”, the z-score is reported as -3.25.
Work on GCAUGAUUUAGAUCGAGUATT against Uqcrfs1 yielded a z-score of -1.17.
GGAGAAGAAGCAGAGAGAATT against C530028I08Rik showed a z-score of -0.263.
“GGACCCUGAAGGAGCUGAATT against Per2” gave a z-score of -1.32.
In the case of GGACGUGACAGACAUUAUUTT against Htr5b, the z-score is reported as -0.897.
For GGCUUAUCAGUCCAUGAAGTT against BC022224, the z-score was 1.93.
With “GACUAGAACAACAGAAAGUTT against Vax2” the z-score was 1.24.
GGGAAGUCACUUUUGUUCCTT against Top2a showed a z-score of -1.25.
In the case of GGCCAGGAGAAGAAGAUACTT against E130014J05Rik, the z-score is reported as 4.51 (active).
Sequence GCAUUUCUUUCUUGCCUUCTT against Olfr1276 has a z-score of 0.613.
GCAUGCAUGAUGGAUCUUCTT against Gabrb1 gave a z-score of -2.
In the case of GGGAAAUCAGUUUUACAAATT against Chl1, the z-score is reported as 2.76 (active).
Work on GGAGCUUCUAGAGAAGAUCTT against Leng5 yielded a z-score of -2.29.
In the case of GGAGAGCUGGAACAAUAGCTT against Bcl2l2, the z-score is reported as 2.66 (active).
In the case of GCUUACCUUGACCAACCUCTT against Chrng, the z-score is reported as 1.84 (active).
In the case of GGAUGAAAUUAACUCUGAATT against Adprt1, the z-score is reported as 2.49 (active).
Work on GGUGAUAUUAUACAUUCACTT against Rnd1 yielded a z-score of 0.43.
With “GGCUUAUUUUUCUUCAGUUTT against Ext1” the z-score was -0.0515.
Sequence “GUACGUCAUGGGUCACUUCTT against Pomc1” has a z-score of -0.0856.
In the case of GGGCUACAGCAUGUAUGAGTT against BC057627, the z-score is reported as 2.38 (active).
Work on “GGAUGUUCAUCUAUUUCUUTT against Mja1l” yielded a z-score of -0.191.
In the case of GGGCGACACAAGGUUUUUGTT against Kif3a, the z-score is reported as 1.13 (active).
For GCCAGCAACAGGAUGAUAUTT against Prkwnk1, the z-score was -1.02.
GCCGUUUUAUUCACGUGAATT against 1810033M07Rik showed a z-score of -0.105.
AUUCUGAACACUCCUCGGATT against C630041L24Rik gave a z-score of -0.69.
Sequence GGUAUGAGUGAAGAAAAGATT against Ifi205 has a z-score of -0.37.
Sequence “GGCAUUGUAGAGAUGACUCTT against 4732479N06Rik” has a z-score of 1.16.
Sequence GGAUUAAUUAAUACUUGGCTT against 3010033P07Rik has a z-score of 0.03.
In the case of “CCAACUGUAGAUGUAUAUATT against Pmp22”, the z-score is reported as 0.0495.
Work on “GCUUAAAGAUCGAUCCCGCTT against Slc38a4” yielded a z-score of 0.666.
GCAUUUUGACCCAAGUGUUTT against Foxq1 showed a z-score of 0.0651.
“GCUAUCAACAAUCUUCGAATT against Azi1” showed a z-score of 0.37.
For GGUCAUUUCAAGUGCUAAGTT against D7Ertd680e, the z-score was 1.01.
With GCUUUACCUGCUCAGAAGCTT against Olfr520 the z-score was 0.553.
With GGUCUAUACCAUCCUAUUGTT against Faim2 the z-score was -1.24.
For CCGGGUCAGGACAAUUCAUTT against Hsd17b1, the z-score was 1.29 (active).
With GCGCAUAUUUUAUCAACUCTT against Plcb3 the z-score was 1.31 (active).
With GGGACUGUAAUGUUGACACTT against Olfr560 the z-score was 0.851.
For CCUUGAAAUACUGAGUGACTT against AU067695, the z-score was 1.17.
Work on “CGAUAAUUUGGCUAAGUAUTT against Pip5k3” yielded a z-score of 0.0345.
In the case of GGAAAGCUACUGUCAGAGUTT against Olfr473, the z-score is reported as 0.453.
For “GCCACCUCAAUGAAAGGAGTT against Slc23a1”, the z-score was 0.609.
With CGAAAGUUACUCAUAGAGATT against Itga6 the z-score was 0.364 (active).
In the case of CCUUGUACACGGAUUGAAUTT against Itga6, the z-score is reported as 2.44 (active).
For GGGUUAUACCAAGUCCAUUTT against Mapk1, the z-score was 3.33 (active).
For GCGAUUCAAACUUAUUCGATT against Pcdhb15, the z-score was 0.749.
Work on GGCUGUAAUGAGGACUGAUTT against Deb1 yielded a z-score of -1.92.
In the case of GGCCUUUCUGGAGAAGAUGTT against Stfa3, the z-score is reported as -0.717.
GGUACAGGAAAAAAGAAGATT against Msl31 gave a z-score of -0.435.
In the case of GGACUUGUGGCUGAAAACCTT against Slc22a7, the z-score is reported as 0.176.
In the case of GGAAUUCAACUCAGAUAAGTT against C3, the z-score is reported as -0.52.
“GGUGGUCUAAGUCCUGACATT against Hmx1” showed a z-score of -0.564.
“GCGCAAGUACCUCAAGAGUTT against Grem2” gave a z-score of 0.717.
GGAUUGCUGUGCCUUAUGATT against 2010004A03Rik showed a z-score of 0.503.
For GGUGGUUACAACCGAAGCATT against Fus, the z-score was 2.95 (active).
With CCUGGCUAAUGACUAGCUCTT against D730046L02Rik the z-score was -0.501.
